The whole screen tested about 39,000 compounds, of which about 3,300 (8.5%) were called active. The entries come from a sample that favours actives as a whole.
Each compound was assayed on HepG2 (assay: cytotoxicity call (relative viability < 0.9)). Conditions: 10 µM.
For `COc1ccc2c(=O)ccoc2c1`, the cytotoxicity call was “inactive”. With `O=C(C[C@@H]1CC[C@H]2[C@@H](COC[C@H](O)CN2CC2CCOCC2)O1)N1CCOCC1` the cytotoxicity call was “inactive”. In the case of `C[C@H](CO)N1C[C@H](C)[C@H](CN(C)Cc2cccc(C(F)(F)F)c2)Oc2ncc(-c3cccc(F)c3)cc2C1=O`, the cytotoxicity call is reported as “active”. With `Cc1ccc(S(=O)(=O)Nc2ccc3c(c2)C(=O)N([C@H](C)CO)C[C@@H](C)[C@H](CN(C)C(=O)Nc2cccc4ccccc24)OCCCC[C@H](C)O3)cc1` the cytotoxicity call was “active”. In the case of `C[C@@H]1CCCCO[C@@H](CN(C)C(=O)Nc2ccc(C(F)(F)F)cc2)[C@@H](C)CN([C@H](C)CO)C(=O)c2cc(NS(=O)(=O)c3ccccc3)ccc2O1`, the cytotoxicity call is reported as “active”. `C[C@H](CO)N1C[C@H](C)[C@@H](CN(C)S(=O)(=O)c2cn(C)cn2)Oc2ccc(NC(=O)C3CC3)cc2CC1=O` was tested, and the cytotoxicity call was “inactive”. For `Cc1noc(C)c1S(=O)(=O)N(C)C[C@@H]1Oc2ccc(NC(=O)Cc3ccccc3)cc2CC(=O)N([C@@H](C)CO)C[C@H]1C`, the cytotoxicity call was “inactive”. With `CNC[C@@H]1OCCCC[C@H](C)Oc2ccc(NS(=O)(=O)c3cn(C)cn3)cc2C(=O)N([C@@H](C)CO)C[C@@H]1C` the cytotoxicity call was “inactive”. `C[C@H]1CN([C@@H](C)CO)C(=O)c2cc(NS(=O)(=O)c3cn(C)cn3)ccc2O[C@H]1CN(C)C(=O)Nc1ccc2c(c1)OCO2` was tested, and the cytotoxicity call was “inactive”. In the case of `C[C@H]1CN([C@@H](C)CO)C(=O)c2ccccc2-c2ccccc2CO[C@H]1CN(C)C(=O)Nc1cccc(F)c1`, the cytotoxicity call is reported as “inactive”. For `C[C@H](CO)N1C[C@H](C)[C@@H](CN(C)Cc2ccc(Oc3ccccc3)cc2)Oc2ccc(NC(=O)CCCN(C)C)cc2C1=O`, the cytotoxicity call was “inactive”. `C[C@H](CO)N1C[C@H](C)[C@H](CN(C)C(=O)Nc2ccc(F)cc2)OCCCC[C@H](C)Oc2ccc(NC(=O)c3ccncc3)cc2C1=O` was tested, and the cytotoxicity call was “inactive”. `COc1ccc2c3c(n(c2c1)C)[C@H](CO)N(C[C@]13CCN(CC1)S(=O)(=O)c1ccccc1)C(=O)c1cccnc1` was tested, and the cytotoxicity call was “inactive”. For `Cc1ccc(S(=O)(=O)N(C)C[C@H]2OCCCC[C@H](C)Oc3ccc(NS(=O)(=O)c4ccc(F)cc4)cc3C(=O)N([C@H](C)CO)C[C@H]2C)cc1`, the cytotoxicity call was “inactive”. For `C=CCNC(=O)C(=O)NC[C@H]1OCCCN1S(=O)(=O)c1ccccc1`, the cytotoxicity call was “inactive”. In the case of `Nc1ncnc2c1ncn2[C@H]1CCCO1`, the cytotoxicity call is reported as “inactive”. In the case of `O=C(NCCCN1CCOCC1)[C@H]1[C@@H]2C=C[C@@]3(CN(Cc4cccs4)C(=O)[C@@H]13)O2`, the cytotoxicity call is reported as “inactive”. In the case of `COc1ccc(NC(=O)Nc2ccc3c(c2)C(=O)N([C@H](C)CO)C[C@@H](C)[C@H](CN(C)C(=O)Nc2ccc4c(c2)OCO4)OCCCC[C@@H](C)O3)cc1`, the cytotoxicity call is reported as “inactive”. With `Cc1ccc(S(=O)(=O)Nc2ccc3c(c2)CC(=O)N([C@@H](C)CO)C[C@H](C)[C@@H](CN(C)Cc2ccc(-c4ccccc4)cc2)O3)cc1` the cytotoxicity call was “inactive”. `C[C@@H]1CN([C@H](C)CO)C(=O)Cc2cc(NS(=O)(=O)c3ccc(Cl)cc3)ccc2O[C@@H]1CN(C)C(=O)Nc1ccc(C(F)(F)F)cc1` was tested, and the cytotoxicity call was “inactive”. In the case of `C[C@@H]1CN([C@H](C)CO)C(=O)CCCn2nncc2CO[C@@H]1CN(C)C(=O)Nc1ccnc(N2CCOCC2)c1`, the cytotoxicity call is reported as “inactive”. For `O=C(Nc1ccc(-c2nc3ccc(NC(=O)c4ccccc4[N+](=O)[O-])cc3[nH]2)cc1)c1ccccc1[N+](=O)[O-]`, the cytotoxicity call was “active”. With `CC(C)=CCCC(C)=CCOc1ccc2ccc(=O)oc2c1` the cytotoxicity call was “inactive”. For `COc1ccc(NC(=O)Nc2ccc3c(c2)CC(=O)N([C@@H](C)CO)C[C@@H](C)[C@H](CN(C)Cc2ccc(-c4ccccc4)cc2)O3)cc1`, the cytotoxicity call was “active”. With `C[C@H](CO)N1C[C@H](C)[C@H](CN(C)Cc2ccc(-c3ccccc3)cc2)Oc2c(NS(=O)(=O)c3ccccc3)cccc2C1=O` the cytotoxicity call was “inactive”. For `C[C@@H]1CN([C@H](C)CO)C(=O)c2cc(NS(=O)(=O)c3ccc(F)cc3)ccc2O[C@@H](C)CCCCO[C@@H]1CN(C)C(=O)Cc1ccccc1`, the cytotoxicity call was “inactive”. `COc1ccc(S(=O)(=O)Nc2ccc3c(c2)C(=O)N([C@@H](C)CO)C[C@H](C)[C@@H](CN(C)S(=O)(=O)c2ccc(OC)cc2)O3)cc1` was tested, and the cytotoxicity call was “inactive”. For `C[C@@H]1CCCCO[C@H](CN(C)C(=O)Nc2ccc(C(F)(F)F)cc2)[C@H](C)CN([C@H](C)CO)C(=O)c2cc(NC(=O)Nc3ccccc3)ccc2O1`, the cytotoxicity call was “inactive”. With `CC(=O)O[C@H]1CC(C)(C)C[C@H]2[C@]13CO[C@@]21CC[C@@H]2[C@@]4(C)CC[C@H](O[C@@H]5O[C@H](C(=O)O)[C@@H](O)[C@H](O[C@@H]6O[C@H](CO)[C@H](O)[C@H](O)[C@H]6O[C@@H]6O[C@@H](C)[C@H](O)[C@@H](O)[C@H]6O)[C@H]5O[C@@H]5O[C@H](CO)[C@@H](O)[C@H](O)[C@H]5O)C(C)(C)[C@@H]4CC[C@@]2(C)[C@]1(C)C[C@H]3O` the cytotoxicity call was “active”. `C[C@@H]1CN([C@@H](C)CO)C(=O)c2cccc(NC(=O)c3ccncc3)c2O[C@H]1CN(C)Cc1ccc(Oc2ccccc2)cc1` was tested, and the cytotoxicity call was “inactive”. In the case of `CC1OC(n2cc(F)c(=O)[nH]c2=O)C(O)C1O` (stereo unspecified), the cytotoxicity call is reported as “inactive”. `N[C@H]1CCC[C@@H]1Cc1ccc(F)cc1` was tested, and the cytotoxicity call was “inactive”. With `C[C@H]1CN([C@@H](C)CO)C(=O)Cc2cc(NC(=O)CCN3CCOCC3)ccc2O[C@@H]1CN(C)S(=O)(=O)c1ccccc1` the cytotoxicity call was “inactive”. `CCCCC(=O)OC1CCC2C3CCc4cc(O)ccc4C3CCC12C` (stereo unspecified) was tested, and the cytotoxicity call was “inactive”. With `CN(C)CCCNC(=O)C[C@H]1CC[C@H]2[C@H](COc3ccc(NC(=O)NC4CCCC4)cc3C(=O)N2C)O1` the cytotoxicity call was “inactive”. `C[C@@H]1CN([C@@H](C)CO)S(=O)(=O)c2ccc(C#Cc3ccccc3F)cc2O[C@@H]1CN(C)C(=O)c1ccc2c(c1)OCO2` was tested, and the cytotoxicity call was “active”. For `CO[C@@]12[C@@H]3N[C@@H]3CN1C1=C(C(=O)C(N)=C(C)C1=O)[C@@H]2COC(N)=O`, the cytotoxicity call was “active”. `C[C@H]1CN([C@@H](C)CO)C(=O)Cc2cc(NC(=O)CCCCCC(=O)Nc3ccccc3N)ccc2O[C@@H]1CN(C)Cc1ccc(Oc2ccccc2)cc1` was tested, and the cytotoxicity call was “inactive”. For `O=C(C[C@@H]1CC[C@H]2[C@@H](COC[C@H](O)CN2C(=O)c2ccc3c(c2)OCO3)O1)NCCN1CCCCC1`, the cytotoxicity call was “inactive”. With `CC=CCC(C)C(O)C1C(=O)NC(CC)C(=O)N(C)CC(=O)N(C)C(CC(C)C)C(=O)NC(C(C)C)C(=O)N(C)C(CC(C)C)C(=O)NC(C)C(=O)NC(C)C(=O)N(C)C(CC(C)C)C(=O)N(C)C(CC(C)C)C(=O)N(C)C(C(C)C)C(=O)N1C` (stereo unspecified) the cytotoxicity call was “active”. For `COc1ccccc1OC[C@@H](O)COC(N)=O`, the cytotoxicity call was “inactive”. With `CC(C)CCC(=O)N1C[C@@H]2c3nc(N4CCOCC4)ncc3CS(=O)(=O)[C@H]2C1` the cytotoxicity call was “inactive”. `C[C@@H]1CN([C@@H](C)CO)C(=O)Cc2cc(NC(=O)Cc3cn(C)c4ccccc34)ccc2O[C@@H]1CN(C)CC1CCCCC1` was tested, and the cytotoxicity call was “active”. For `FC(F)Oc1cccc2cccnc12`, the cytotoxicity call was “inactive”. `C[C@@H]1CCCCO[C@@H](CN(C)C(=O)Nc2ccccc2)[C@@H](C)CN([C@@H](C)CO)C(=O)c2cc(NC(=O)Nc3ccccc3)ccc2O1` was tested, and the cytotoxicity call was “inactive”. `COc1ccc([Si](C)(C)[C@@H]2[C@@H](CC(=O)N(CCO)Cc3ccccc3)O[C@]3(C(=O)N(Cc4cccc(N5CCC5=O)c4)c4ccccc43)[C@H]2C)cc1` was tested, and the cytotoxicity call was “inactive”. In the case of `C[N+](C)(C)CC(O)CC(=O)[O-]` (stereo unspecified), the cytotoxicity call is reported as “active”. With `N[C@@H](Cn1ccc(=O)n(Cc2ccccc2C(=O)O)c1=O)C(=O)O` the cytotoxicity call was “inactive”. In the case of `C[C@H]1CCCCO[C@H](CN(C)C(=O)C2CCCCC2)[C@@H](C)CN([C@@H](C)CO)C(=O)c2cc(NC(=O)CCC(F)(F)F)ccc2O1`, the cytotoxicity call is reported as “inactive”. In the case of `C[C@@H]1CN([C@H](C)CO)C(=O)c2cccc(NC(=O)Nc3ccc(C(F)(F)F)cc3)c2O[C@@H]1CN(C)C(=O)Nc1ccc2c(c1)OCO2`, the cytotoxicity call is reported as “inactive”. In the case of `C[C@@H]1CCCCO[C@@H](CN(C)S(=O)(=O)c2ccc(F)cc2)[C@@H](C)CN([C@@H](C)CO)C(=O)c2cc(NC(=O)Nc3ccc(F)cc3)ccc2O1`, the cytotoxicity call is reported as “active”. With `COCCNC(=O)C[C@H]1CC[C@H]2[C@H](COc3ccc(NC(=O)Nc4cccc(F)c4)cc3C(=O)N2C)O1` the cytotoxicity call was “inactive”. In the case of `O=C(C[C@H]1C[C@H]2c3cc(NC(=O)c4ccc5c(c4)OCO5)ccc3O[C@H]2[C@@H](CO)O1)NCc1cccnc1`, the cytotoxicity call is reported as “inactive”. `Cc1ccc(S(=O)(=O)N(C)C[C@H]2OCCCC[C@H](C)Oc3ccc(NS(=O)(=O)c4ccc(Cl)cc4)cc3C(=O)N([C@H](C)CO)C[C@H]2C)cc1` was tested, and the cytotoxicity call was “inactive”. In the case of `O=C(O)CCCNc1n[nH]c(=O)[nH]c1=O`, the cytotoxicity call is reported as “inactive”. `Cc1noc(C)c1S(=O)(=O)Nc1ccc2c(c1)C(=O)N([C@@H](C)CO)C[C@@H](C)[C@H](CN(C)C(=O)Nc1cccc3ccccc13)OCCCC[C@H](C)O2` was tested, and the cytotoxicity call was “inactive”.
